Bioassay records: PubChem, National Center for Advancing Translational Sciences (NCATS)
Only some compounds are listed: those with a hit (about 6.6% of all), similar ones and a draw of the others.
TGFb inhibitor: inhibitors of TGF-b signaling; HepG2 CAGA-GFP TGF-b/SMAD3 reporter, GFP fluorescence, 18 h; TGF-beta stimulated, 500 pg/mL final; Potency, µM (doses to about 46.1 µM), usual class: inhibitors; 410,000 compounds, 1.2% hits; further: nearly all actives have a fitted effect of over 65% in size
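First, reporter cells (HEPG2 CAGA-GFP) rested 2 h at 37 degrees C. Next, compounds were pinned in and TGF-beta added to 500 pg/mL final. After 18 h, GFP was imaged per cell and summed per well.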
HepG2 viability: counter-screen for TGF-b inhibitors: cytotoxicity in HepG2 cells. HepG2 CAGA-GFP viability, ATP luminescence, 18 h. AID 588856. Potency, µM (doses to about 46.1 µM), usual class: cytotoxic. 410,000 compounds, 0.76% hits
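CellTiter-Glo luminescence gave cytotoxicity after 18 hours at 37 degrees C. The cells were HepG2 CAGA-GFP in 1% FBS DMEM, stimulated with 500 pg/mL TGF-beta after compound addition. %Activity was normalised to no-cell wells (complete cell-killing) and DMSO (no toxicity), and curves were fitted and classified.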
HT1080NT lethal: kills 2HG-producing HT-1080-NT fibrosarcoma cells. Potency, µM (doses to about 46.1 µM), most hits filed as cytotoxic. AID 686970. HT-1080-NT fibrosarcoma viability, CellTiter-Glo ATP luminescence, 48 h. 360,000 compounds, 1.6% hits;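 further: NT is the 2HG producing partner of a matched IDH1 knockdown line; nearly all actives have a fitted effect of over 55% in size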
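Viability by CellTiter-Glo luminescence after 48 h compound exposure at 37C of HT-1080-NT cells (750/well, RPMI, 5% FBS). % activity scaled between DMSO wells and medium-only wells, then curve-fitted and categorized by curve class.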
HT1080 IDH1KD tx: toxicity to HT-1080 IDH1 knockdown cells (counter line); HT-1080 IDH1 knockdown viability, ATP luminescence, 48 h; Potency, µM (highest dose often 46.1 µM), most hits filed as cytotoxic; 360,000 compounds, 2% hits
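Using the IDH1-knockdown HT-1080 line run in the same batch and compound series as the NT line, viability after 48 h at 37 °C was determined by CellTiter-Glo luminescence and expressed as % activity.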
KB-V1 cytotox: kills drug-selected multidrug resistant KB-V1 cells | 400,000 compounds, 3.4% hits | KB-V1 MDR cells viability, CellTiter-Glo, 72 h | Potency, µM (doses to about 46.1 µM), most hits filed as cytotoxic; further: nearly all actives have a fitted effect of over 60% in size
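qHTS viability screen in drug-selected KB-V1 MDR cells: 72 h compound treatment at 37 degrees C, ATP luminescence end point.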
KB-3-1 cytotox: kills parental KB-3-1 adenocarcinoma cells | KB-3-1 viability, CellTiter-Glo ATP luminescence, 72 h | Potency, µM (titrated, usually from 46.1 µM), usual class: cytotoxic | 400,000 compounds, 1.4% hits; further: nearly all actives have a fitted effect of over 60% in size
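Using CellTiter-Glo luminescence, growth of non-resistant KB-3-1 adenocarcinoma cells is assessed 72 h after pin-tool compound addition at 37 °C. Normalized responses across the concentration series yield fitted curves.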
Of the large screens only hits and unclear results are named; the others gave an inactive call. The call rests on the fitted dose curve; in most records, active means well fitted curve in the direction sought with a large enough effect; inconclusive means small, poorly fitted or top-dose-only effect, or another doubt; inactive means no such curve, though single readings can be large; an effect the other way counts as inactive or inconclusive.

Cc1[nH]c2ccccc2c1CN1CCN(c2ccccn2)CC1	none
Cc1nc2ccn(Cc3cccs3)c(=O)c2cc1C(=O)N1CCN(c2ccccc2)CC1	none (no result: HT1080NT lethal, HT1080 IDH1KD tx)
CN(Cc1nc(-c2ccncc2)no1)S(=O)(=O)c1ccc(Cl)cc1	KB-V1 cytotox 15µM
CC1=C(c2ccc(C(C)C)cc2)S(=O)(=O)NC1=NCCCN1CCN(c2ccccc2F)CC1	TGFb inhibitor inconclusive (no result: HT1080NT lethal, HT1080 IDH1KD tx, KB-V1 cytotox, KB-3-1 cytotox)
CCC(Sc1nnc2c3ccccc3n(CC)c2n1)C(=O)Nc1ccc(NC(C)=O)cc1 (stereo not given)	none (no result: HT1080NT lethal, HT1080 IDH1KD tx, KB-V1 cytotox, KB-3-1 cytotox)
CCOC(=O)c1c(C)[nH]c(C)c1C(=O)COC(=O)c1sccc1C	KB-V1 cytotox 18µM
Cc1ccccc1-c1cnc(C(O)c2ccc(-c3ccccc3)cc2)[nH]1 (stereo not given)	TGFb inhibitor inconclusive, HT1080NT lethal inconclusive, HT1080 IDH1KD tx inconclusive, KB-3-1 cytotox inconclusive
Cc1[nH]nc(-c2ccc(O)c(C)c2O)c1-c1cnn(-c2ccccc2)c1	TGFb inhibitor 7.1µM, KB-V1 cytotox 16µM
CS(=O)(=O)c1ccc(C(=O)OCc2nnc(-c3ccc(Cl)cc3)o2)cc1[N+](=O)[O-]	TGFb inhibitor inconclusive, HT1080NT lethal inconclusive, HT1080 IDH1KD tx 18µM
CC1CC1C(=O)N1CCN(S(=O)(=O)c2cc(C(F)(F)F)cc(C(F)(F)F)c2)CC1 (stereo not given)	TGFb inhibitor 14µM, KB-V1 cytotox inconclusive
CC(C)COc1ccc(C(=O)Nc2scc(-c3ccc(Cl)cc3Cl)c2C(N)=O)cc1	KB-V1 cytotox 3.7µM, KB-3-1 cytotox 3.3µM
CC(=O)c1c(C)[nH]c(C(=O)OCc2nnc(-c3ccc([N+](=O)[O-])cc3)o2)c1C	HT1080NT lethal 23µM, HT1080 IDH1KD tx inconclusive
Cc1cc(=O)oc2cc(OCCc3ccccc3)ccc12	HT1080NT lethal inconclusive, HT1080 IDH1KD tx inconclusive, KB-3-1 cytotox 20.6µM
CCOC(=O)C1=C[C@@H](C(C)(C)C)N(S(=O)(=O)c2ccc(C)cc2)[C@H]1c1ccc(Cl)c(Cl)c1	TGFb inhibitor inconclusive, HT1080NT lethal 14.6µM, HT1080 IDH1KD tx 14.6µM, KB-V1 cytotox inconclusive
CCC(C)NC(=O)c1cc2n(n1)CCCN(Cc1ccc(C)cc1)C2=O (stereo not given)	KB-V1 cytotox inconclusive (no result: HT1080NT lethal, HT1080 IDH1KD tx)
CCCC[C@@H]1CCCO[C@@](C(=O)NCC2CC2)(C(F)(F)F)C1	TGFb inhibitor inconclusive (no result: HT1080NT lethal, HT1080 IDH1KD tx, KB-V1 cytotox, KB-3-1 cytotox)
Cc1ccc(S(=O)(=O)C2(C(=O)N3CCN(c4cc(C)ccc4C)CC3)CC2)cc1	none
O=C(CSc1nnc(-c2ccccc2Br)n1-c1ccccc1)c1ccc(F)cc1	KB-V1 cytotox 18µM, KB-3-1 cytotox inconclusive (no result: HT1080NT lethal, HT1080 IDH1KD tx)
COc1ccc(/C=N/NC(=S)Nc2ccccc2[N+](=O)[O-])cc1O	TGFb inhibitor inconclusive, HT1080 IDH1KD tx inconclusive, KB-V1 cytotox 12µM, KB-3-1 cytotox inconclusive
CCN1C(=O)[C@H]2[C@@H](c3ccc(C(F)(F)F)cc3)N[C@]3(CCCN(Cc4ccc(Cl)cc4)C3=O)[C@H]2C1=O	none
Cc1nn(-c2ccc(F)cc2)c(-n2cccc2)c1C(=O)NCCCN1CCN(c2cccc(Cl)c2)CC1	TGFb inhibitor 11µM, HepG2 viability 18µM, KB-V1 cytotox 10µM, KB-3-1 cytotox inconclusive (no result: HT1080NT lethal, HT1080 IDH1KD tx)
COc1ccc(OCCOc2ccc(N(C)S(=O)(=O)c3ccccc3)cc2)cc1	none
CN(C)CCNC(=O)c1ccc2nc(Cc3ccccc3)oc2c1	none (no result: HT1080NT lethal, HT1080 IDH1KD tx)
CC[C@]1(O)CC2CN(CCc3c([nH]c4ccccc34)[C@@](C(=O)OC)(c3cc4c(cc3OC)N(C)[C@H]3[C@@](O)(C(=O)OC)[C@H](OC(C)=O)[C@]5(CC)C=CCN6CC[C@]43[C@@H]65)C2)C1 (stereo not given in full)	TGFb inhibitor inconclusive, KB-V1 cytotox inconclusive, KB-3-1 cytotox 0.023µM (no result: HT1080NT lethal, HT1080 IDH1KD tx)
O=C1CCCc2c1[nH]c1ccc(Cl)cc21	TGFb inhibitor inconclusive, KB-V1 cytotox inconclusive, KB-3-1 cytotox inconclusive
CC1=C(c2ccc(C)c(C)c2)S(=O)(=O)N=C1N1CCN(c2cccc(C(F)(F)F)c2)CC1	none (no result: HT1080NT lethal, HT1080 IDH1KD tx, KB-V1 cytotox, KB-3-1 cytotox)
